Hit rate of the full screen: of about 48,000 compounds, about 13,000 (27%) showed an effect of 50% or more. The list shows a part of the results.
test system: Wolbachia pipientis; test: Anti-Wolbachia Cell-Based Screen; format: functional; parameters: scale not given: in the data most compounds retested in dose-response had high values; details: 5 µM

SMILES	Percent Effect [%]
O=C(O)C(F)(F)F.O[C@@H]1CCN(CC2CCOC2)[C@H]1Cc1ccccc1 (stereo not given in full)	-6.584
CC(C(=O)Nc1cnn(CC(N)=O)c1)c1ccc(Cl)s1 (stereo not given)	-7.657
O=C(O)C(F)(F)F.O=C([C@@H]1C[C@@H]2CCN(C3CCOCC3)C[C@H]2O1)N1CCOCC1	89.37
Cc1cc(C(=O)N(C)S(=O)(=O)C(C)C)ccc1F	-2.598
COc1ccc(CNC(=O)NC2CCC(O)CC2)c(C(F)(F)F)c1 (stereo not given)	20.35
CCNC(=O)CN1CCOC(c2ccccc2C(F)(F)F)C1 (stereo not given)	-9.523
Cc1ncccc1O[C@H]1CCN(C(=O)c2cccs2)CC[C@@H]1O	-0.5375
Cn1cc(CN2CCCC3(CCN(c4nncs4)C3)C2)cn1.O=C(O)C(F)(F)F (stereo not given)	-2.653
O=C(c1cccnc1)N1CC(S(=O)(=O)c2ccc(Cl)cc2)C1	139.6
CC[C@@H](C)[C@@H](N)C(=O)Nc1cccc(-c2cnc(N)nc2)c1	118.7
CCn1cc(-c2cc(C(F)F)n3nc(CC(=O)O)nc3n2)cn1	108.3
CC(CCc1ccccc1)NC(=O)CN1CCOCC1 (stereo not given)	-21.53
O=C(CN1CCCNC1=O)N1CCCC(c2nccs2)C1 (stereo not given)	-4.052
CC(C)C(=O)N1CCCC([C@@H]2C[C@H](C(F)F)n3ncnc3N2)C1 (stereo not given in full)	140.3
CCOCC(=O)NC(C#N)c1cnn(-c2ccccc2)c1 (stereo not given)	0.4784
Cc1ccc(C)c(OCc2cc(C(=O)N(C)CC(O)CO)no2)c1 (stereo not given)	-202.7
O=c1c2cccc(C(F)(F)F)c2ncn1CCN1CCNCC1	-10.29
CC(C)=CCn1ncc(N2CCCCC2)cc1=O	8.054
COc1cccc(CNc2cc(CO)ccc2Cl)c1	-79.64
Cc1ccccc1C(C)NC(=O)CN1CCN(Cc2ccc(Cl)s2)CC1 (stereo not given)	-0.8834
COc1ccc(CNc2n[nH]c(C)n2)cc1	96.08
COCCN1CCc2ccccc2NCCC1=O	80.29
COc1cc(NC(=O)C2CC(=O)N(c3cccc(F)c3)C2)ncn1 (stereo not given)	-6.208
CCC(CC)NC(=O)CN1CCSCC1	2.417
O=C(NCC(F)(F)F)C1CN(C(=O)c2cnccn2)C1	-11.97
Cn1ccnc1CN1CCN(Cc2ccccc2C#N)CC1	1.879
Cn1cc(N2CC3(CCN(S(C)(=O)=O)C3)CC2=O)cn1 (stereo not given)	-6.805

SMILES	Percent Effect [%]
CN(C)CCO[C@H]1CN(Cc2cccc(C#N)c2)[C@@H]2COC[C@H]12.O=C(O)C(F)(F)F.O=C(O)C(F)(F)F	-16.47
c1ccc(-c2nnc(CNCCn3cccn3)o2)cc1	-4.985
Cc1nc(S(=O)(=O)NCCC(=O)NCc2ccc(C#N)cc2)cn1C	-22.12
Oc1ccc([C@H]2Oc3cc(O)cc(O)c3C[C@@H]2O)cc1	2.317
COc1cccc(CN(C)C(=O)CN2CCN(c3nccn3C)CC2)c1	6.217
O=C(CSc1ccc(F)c(F)c1)NS(=O)(=O)c1ccc2c(c1)OCCO2	-0.1688
Cc1cc(=O)n2ncnc2n1CC(O)c1cc(Cl)ccc1Cl (stereo not given)	-47.28
CC(=O)N1CCC(C(=O)NC2CC(C)(C)Oc3cc(C)ccc32)CC1 (stereo not given)	-7.853
Cc1ccccc1-n1cnc(Cl)c1CO	94.22
O=C(Cn1cccn1)N1CCC(Oc2cnccn2)CC1	4.434
CN1CC(C(=O)NCc2cccnc2-n2cccn2)CC1=O (stereo not given)	63.73
COc1cc2ncn(Cc3ncc[nH]3)c(=O)c2cc1OC	88.22
CC(C)CN1CCS(=O)(=O)[C@@H]2CCN(S(=O)(=O)N(C)C)CC[C@@H]21.O=C(O)C(F)(F)F	-16.7
c1coc(CN2CC[C@@H]3O[C@@H](COCC4CCOCC4)CC[C@@H]32)c1	95.89
c1cncc(CNC2CCc3ncnn3C2)c1 (stereo not given)	100.1
CCOC(=O)c1nc(CN2CCN(C(=O)NC3CCCCC3)CC2)cs1	0.1108
CC(=O)NC1CCCN(Cc2ccc(-n3ccnc3)cc2)C1 (stereo not given)	4.103
Cc1ccc(C)c(S(=O)(=O)NCCNc2ccc(-n3cccc3)nn2)c1	14.81
CNS(=O)(=O)Cc1ccc(CNc2ccc(C#N)cn2)cc1	0.03552
c1cc(-c2cnc(C3CCNCC3)cn2)n[nH]1	125.1
Cn1c(N)nnc1SC1CCCN(c2ccccc2)C1=O (stereo not given)	-9.447
Cc1cc(CN2CCC(CNC(=O)c3cnc(C)nc3C)C2)[nH]n1 (stereo not given)	-6.024
N#Cc1cccc(S(=O)(=O)CCN2CCOC2=O)c1	-9.929
Cn1c(C(=O)N2CCOCC2)nc2c1CCN(c1ncccn1)C2	-2.522
O=C(CCc1cccs1)N1CCCC1c1noc(C2CC2)n1 (stereo not given)	100.7
O=C(c1cc(Br)ccc1-n1cnnn1)N1CCCC1	113.6
COc1cc(CNC(=O)Nc2nnc(C3CC3)s2)ccc1O	-2.048

SMILES	Percent Effect [%]
CC(=O)N(Cc1ncc(C)o1)C1CCN(Cc2csc(C)n2)C1 (stereo not given)	123.5
Cc1nn(C)c(C)c1CC(C)NC(=O)NCc1ccn(C(C)C)n1 (stereo not given)	14.28
O=S(=O)(NCCn1ccc(-c2cccs2)n1)C1CC1	1.599
COC(=O)[C@@H]1C[C@@H](O)CN1Cc1ccn(-c2ccc(F)cc2)n1	-13.47
Fc1cc(Oc2ccc(C(F)(F)F)cn2)cc(F)c1CN1CCCC1	-0.6803
CCOc1ccc(N(CCC#N)C(=O)c2ccc(SC)nc2)cc1	-11.41
CNC(=O)CN1CCC2(CCCN(CC3CCOC3)C2)CC1.O=C(O)C(F)(F)F.O=C(O)C(F)(F)F (stereo not given)	105.4
CNC(=O)c1cccc(CNC2CCCSc3ccccc32)c1 (stereo not given)	-0.5699
CCCC(Nc1nc(COCC)nc2c1CCNCC2)c1nccn1C (stereo not given)	3.628
CCOc1ccccc1CCNC(=O)NCC(O)c1cccs1 (stereo not given)	-11.69
CN1CCC(CCNC(=O)c2ccc(N(C)S(C)(=O)=O)cc2Cl)CC1	-5.905
CC(C)(O)CN1CCN(C(=O)COC2CCCCC2)CC1	-14.17
Cc1n[nH]c(C)c1NC(=O)CN1CCCC1c1noc(C2CC2)n1 (stereo not given)	90.47
CCN(Cc1ccoc1)Cc1nc(COC)no1	-32.73
CCn1cc(NC(=O)C2CCN(CC(=O)NC(C)(C)CC)CC2)cn1	91.29
CCC(=O)NC1CCCN(C(=O)Nc2cc(-c3ccccc3)on2)C1 (stereo not given)	-16.23
COC(C)(C)CNC(=O)N(C)Cc1nc(-c2ccccc2)c[nH]1	-6.978
COC(=O)[C@H]1CN(C(=O)NC(C)C)CCN1C(=O)C1CCCCC1	-4.407
CO[C@H]1CNC[C@@H]1NC(=O)c1cc(C)nc2c(C)cc(C)cc12	0.2692
Cc1ccccc1CN(C)C(=O)c1ccoc1	-7.893
CCCSCC(=O)N1C[C@@H](NC(C)=O)[C@H](c2ccc(OC)cc2)C1	13.13
Cc1ccnc(C2CN(Cc3ccc(-c4ccccc4C(=O)O)o3)C2)n1	103.2
Cc1nc(CN2CCCC(N(C)c3ccc(C#N)cn3)C2)no1 (stereo not given)	1.567
COC(=O)C(C)(C)NC(=O)c1cc2sc(N(C)C)nc2s1	-3.943
COc1ccc(C(C(=O)O)N2CCCN(C3CCCCC3)CC2)cn1 (stereo not given)	6.723
CN(Cc1cc(Br)cn1C)C(=O)c1cccnc1	-11.61
N[C@H]1CN(C(=O)CCC(F)(F)F)C[C@@H]1c1ccccc1	7.576

SMILES	Percent Effect [%]
O=C(O)C(F)(F)F.O=C([C@@H]1COC[C@H]2CN(C3CCCC3)C[C@H]21)N1CCCO1	17.11
Cc1ccccc1-c1cncc(C2CCN(CCO)CC2)n1	122.1
COc1ccc(S(=O)(=O)Nc2cccnc2-n2cncn2)c(C)c1	-3.562
COCc1nc(C2CC2)nn1-c1ccccc1Cl	-16.97
Cc1nnc2n1CCN(Cc1csc(COc3ccccc3)n1)C2	109.3
Cc1nccn1CCCC(=O)N1CCC(Nc2cccnn2)CC1	11.87
Cc1nc(N)sc1C(=O)N1CCCC(COc2ccc(F)cc2)C1 (stereo not given)	-20.41
Cc1nc(N2CCOCC2)sc1C(=O)NCC(C)(C)N1CCCCC1	59.39
O=S(=O)(Nc1ccc(N2CCOCC2)cn1)c1ccc(F)cc1	-10.45
O=C(NCc1cccc(F)c1)NC1CCCN(c2ncccn2)C1 (stereo not given)	12.98
Cc1nc2sccn2c1CNc1ccc(C(=O)O)cc1	3.655
Cc1nc(CCN)cc(N(C)Cc2nc3ccc(F)cc3[nH]2)n1	-5.934
CCC(C)C(=O)Nc1ccc(CCN2CCOCC2)cc1 (stereo not given)	92.28
CS(=O)(=O)NC1CCN(C(=O)NCc2cc[nH]n2)CC1	108.2
O=C1CC(c2cccs2)Cc2[nH]c(=O)c(C(=O)NC3CCCC3)cc21 (stereo not given)	7.726
Cc1cccc(NS(=O)(=O)c2cnn(C)c2)c1C#N	-6.698
CC1(C)CC(N(Cc2ccccc2)Cc2cccnc2)CC(C)(C)N1.O=C(O)CC(O)(CC(=O)O)C(=O)O	31.11
CSc1ccccc1C(=O)Nc1ccc(OC2CCN(C)CC2)cc1	4.435
Cc1cc(C#N)ccc1S(=O)(=O)NCc1cnc(N(C)C)n1C	-10.13
CN(C)C(=O)COCc1nnc2n1CCN(Cc1ccoc1)C2.O=C(O)C(F)(F)F	-2.89
O=C(c1ccc(C2CCCO2)s1)N1CCOCC1 (stereo not given)	12.38
CN(C)S(=O)(=O)NCC1OCCc2cn(CC3CCOCC3)nc21 (stereo not given)	2.181
CN(C(=O)CN(Cc1cccc(O)c1)C1CCC(O)CC1)C1CC1 (stereo not given)	2.382
Cc1cc(N(C)CC2COc3ccccc3O2)nc(C)n1 (stereo not given)	-50.37
